Assay results taken from PMC4336329 (PLoS ONE, 2015).
About 2,200 (0.71%) of roughly 310,000 compounds showed an effect of 50% or more. The effect is printed as a negative number. For the sample, strong results were picked, then their nearest neighbours and some compounds at random.

The molecules below were run against human ether-à-go-go-related gene (hERG) potassium channel (human, UniProt Q12809) (assay: primary screen, population patch clamp on CHO cells stably expressing hERG; higher = less effect of the substance).
Sequence of human ether-à-go-go-related gene (hERG) potassium channel (Q12809 whole entry, looked up): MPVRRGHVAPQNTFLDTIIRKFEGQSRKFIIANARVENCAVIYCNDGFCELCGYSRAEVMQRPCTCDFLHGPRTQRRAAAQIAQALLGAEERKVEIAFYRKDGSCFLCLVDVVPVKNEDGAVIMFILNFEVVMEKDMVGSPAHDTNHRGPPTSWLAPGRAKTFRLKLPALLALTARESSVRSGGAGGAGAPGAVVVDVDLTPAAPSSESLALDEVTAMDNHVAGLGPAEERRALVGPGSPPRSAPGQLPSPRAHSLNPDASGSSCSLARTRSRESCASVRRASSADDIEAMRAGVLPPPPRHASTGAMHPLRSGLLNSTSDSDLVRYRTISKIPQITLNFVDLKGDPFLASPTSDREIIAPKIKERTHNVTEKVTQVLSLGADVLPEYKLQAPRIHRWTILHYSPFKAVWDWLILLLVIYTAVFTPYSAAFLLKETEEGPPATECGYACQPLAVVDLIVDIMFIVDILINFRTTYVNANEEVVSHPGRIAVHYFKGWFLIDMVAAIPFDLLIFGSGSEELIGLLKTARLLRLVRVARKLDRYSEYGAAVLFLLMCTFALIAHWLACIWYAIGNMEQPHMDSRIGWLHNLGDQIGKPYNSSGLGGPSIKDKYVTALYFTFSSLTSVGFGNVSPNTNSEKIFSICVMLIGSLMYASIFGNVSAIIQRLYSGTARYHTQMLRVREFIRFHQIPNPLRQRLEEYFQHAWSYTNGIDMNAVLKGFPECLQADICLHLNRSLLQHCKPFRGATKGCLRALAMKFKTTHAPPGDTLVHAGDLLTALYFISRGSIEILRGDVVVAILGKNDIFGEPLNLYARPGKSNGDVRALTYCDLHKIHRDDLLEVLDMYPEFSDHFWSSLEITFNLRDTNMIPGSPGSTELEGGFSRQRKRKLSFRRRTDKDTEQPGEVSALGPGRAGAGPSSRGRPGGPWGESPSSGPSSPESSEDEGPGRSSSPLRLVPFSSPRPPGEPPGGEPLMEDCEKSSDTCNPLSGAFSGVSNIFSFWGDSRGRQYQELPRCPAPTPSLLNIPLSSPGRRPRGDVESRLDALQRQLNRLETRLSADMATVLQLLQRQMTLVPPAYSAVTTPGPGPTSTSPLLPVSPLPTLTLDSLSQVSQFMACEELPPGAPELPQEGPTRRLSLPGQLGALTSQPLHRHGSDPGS

Point of comparison: `COc1ccccc1NS(=O)(=O)c1cc(NC(=O)C2CC2)ccc1N1CCOCC1`, “hERG current change (%, negative = inhibition) at 1uM” value 19.5%. Against it:
- O=C(NCCS(=O)(=O)NCc1ccccn1)c1ccccc1 — lower, 8.81%
- COc1ccccc1C(=O)NNC(=O)C12CC3CC(CC(C3)C1)C2 — lower, 12.4%
- COc1ccc(OC)c(-c2csc(N(Cc3ccco3)C(=O)c3cccs3)n2)c1 — lower, -0.179%
- CC(=O)CCC(=O)NCCc1ccccc1F — lower, 5.68%
- Cc1ccc(NC(=S)NNC(=O)C2CC2c2ccc(C)cc2)cc1 (stereo not shown) — lower, -10.4%
- COP(=O)(CC(=O)c1ccccc1)CC(=O)c1ccccc1 — lower, 8.51%
- COCCCNC(=S)NC1CC2CCCC(C1)N2Cc1cccs1 (stereo not shown) — lower, 1.43%
- COc1nc(-c2ccccc2)ccc1-c1noc(-c2cccs2)n1 — lower, 0.091%
- Br.COc1ccccc1NS(=O)(=O)c1cc(N2Cc3ccccc3C2=N)ccc1N1CCOCC1 — lower, -61.2%
- CCC(=O)Nc1ccc(N2CCOCC2)c(S(=O)(=O)Nc2ccc(Cl)cc2)c1 — lower, 11.9%
- Br.N=C1c2ccccc2CN1c1ccc(N2CCOCC2)c(S(=O)(=O)Nc2ccc(Cl)cc2)c1 — lower, -89.2%
- COc1ccccc1NS(=O)(=O)c1cc(NC(=O)C(C)(C)C)ccc1N1CCOCC1 — lower, -4.51%
- O=S(=O)(Nc1ccc(N2CCOCC2)cc1)c1cc(Cl)ccc1Cl — lower, 7.82%
- Cn1c(=O)n(C)c2cc(S(=O)(=O)NCC(=O)O)ccc21 — lower, 4.84%
- CCOc1ccc(CCNC(=O)c2cc3sccc3n2CC)cc1OCC — lower, 14.1%
- COc1cc(NC(=O)CCS(=O)(=O)c2ccc3nc(C)sc3c2)cc(OC)c1OC — lower, 15.8%
- CN(C)c1cccc(/C=C(\C#N)c2ccccc2)c1 — lower, 14.2%
- CCOc1ccc(N(C(=O)c2cnsn2)C(C(=O)NC2CCCCC2)c2ccncc2)cc1 (stereo not shown) — lower, -52.1%
- COc1ccc(N(C(=O)c2cnsn2)C(C(=O)NC2CCCCC2)c2ccncc2)cc1 (stereo not shown) — lower, 7.11%
- CCOc1ccc(N(C(=O)c2cnccn2)C(C(=O)NC2CCCCC2)c2ccc(O)cc2)cc1 (stereo not shown) — lower, 12.4%
- COc1cccc(C(=O)Nc2ccc(Cl)c(C(F)(F)F)c2)c1 — lower, 8.09%
- O=CN1CCCN(C(=O)CC2C(=O)NCCN2Cc2cccc(Oc3ccccc3)c2)CC1 (stereo not shown) — lower, -14.6%
- Cn1c(CCN2CCOCC2)nc2cc(NS(=O)(=O)c3ccccc3)ccc21 — lower, 6.09%
- CC1CCN(CCc2nc3cc(NS(=O)(=O)c4ccc(F)cc4)ccc3n2C)CC1 — lower, -54.8%
- CCC(=O)Nc1ccc2c(c1)nc(CCN1CCC(C)CC1)n2C — lower, 12.3%
- Cn1c(CN2CCCCC2)nc2cc(NS(=O)(=O)c3ccc(F)cc3)ccc21 — lower, -21.8%
- CC(=O)Nc1ccc2c(c1)nc(CCN1CCC(C)CC1)n2C — lower, 12.4%
- Cn1c(CCN2CCCCC2)nc2cc(NS(=O)(=O)c3ccc(F)cc3)ccc21 — lower, -57.5%
- CC1CCN(CCc2nc3cc(NS(=O)(=O)c4ccccc4)ccc3n2C)CC1 — lower, -53.3%
- Cn1c(CCN2CCCC2)nc2cc(NS(=O)(=O)c3ccccc3)ccc21 — lower, 6.41%
- Cc1ccc(S(=O)(=O)Nc2ccc3c(c2)nc(CN2CCCC2)n3C)cc1 — lower, -9.18%
- CCn1c(=O)c(CCC(=O)NCC2CCCO2)c(C)c2c(C)nn(-c3ccc(C)cc3)c21 (stereo not shown) — higher, 19.9%
- CCOc1ccc(N2C(=O)c3cccnc3C2Nc2ccc(OC)cc2)cc1 (stereo not shown) — lower, 1.01%
- CCn1c(=NC(=O)CSCC(=O)Nc2nccs2)sc2ccccc21 — lower, 2.45%
- CN(C)c1ccc(C(=O)Nc2ccc(O)c3c(=O)cc(-c4ccccc4Cl)oc23)cc1 — lower, 2.71%
- C=CCc1cc(Cl)ccc1OCCCn1ccnc1.O=C(O)C(=O)O — lower, 7.27%
- COc1ccc(C(=O)NC(=O)NC2(C(Cl)(Cl)Cl)OCCO2)cc1 — lower, 8.1%
- Cc1ccc(NC(=O)C2CC(=O)N(CCc3ccccc3)C2)c(C)c1 (stereo not shown) — lower, 2.1%
- CC(C)CCNC(=O)c1c(N)n(Cc2ccc3c(c2)OCO3)c2nc3ccccc3nc12 — lower, 11.9%
- COc1ccc(CC2(CO)CCN(C(C)Cc3ccc(Cl)cc3)CC2)cc1 (stereo not shown) — lower, -80%
- CSCC(C)N1CCC(CO)(CCc2ccccc2)CC1 (stereo not shown) — lower, 13.9%
- COc1ccc(CC2(CO)CCN(C(=O)NCc3ccccc3)CC2)cc1 — lower, 10.4%
- CC(COc1ccccc1)N1CCC(CO)(CCc2ccccc2)CC1 (stereo not shown) — lower, -84.8%
- CN(C)S(=O)(=O)N1CCC(CO)(CCc2ccccc2)CC1 — lower, 12%
- CC(COc1ccccc1)N1CCC(CO)(Cc2ccccc2)CC1 (stereo not shown) — lower, -13.3%
- COc1ccc(CCC(C)N2CCC(CO)(Cc3ccccc3)CC2)cc1 (stereo not shown) — lower, -31.6%
- COc1ccc(CC2(CO)CCN(C(C)COc3ccccc3)CC2)cc1 (stereo not shown) — lower, -68.4%
- COc1ccc(CC2(CO)CCN(S(=O)(=O)N(C)C)CC2)cc1 — lower, 14.7%
- Cc1cccc2nc(-c3ccco3)c(Nc3ccc4c(c3)OCO4)n12 — lower, 5.48%
- CSCCC(NC(=O)c1ccc(Cl)cc1)C(=O)OCC(=O)Nc1ccc(C#N)cc1 (stereo not shown) — lower, -1.39%
- CCCn1cc(CN2CCCC(C(=O)c3cccc(OC)c3)C2)c(C)n1 (stereo not shown) — lower, -14.5%
- CS(=O)(=O)N1CCc2cc(-c3csc(NC(=O)Cc4cccs4)n3)ccc21 — lower, -5%
- CCc1ccccc1NNC(=O)c1snnc1C — lower, 1.7%
- CCC(C)N(C(=O)COC(=O)c1nc2nc(C)cc(C)n2n1)C1CCS(=O)(=O)C1 (stereo not shown) — higher, 21.2%
